# Ba CapD inh – Bacillus anthracis CapD inhibitors, primary screen, biochemical, fluorescence intensity. purified CapD enzyme, fluorescence intensity read-out; stronger effect = lower value. z-score (no concentration beside the values). AID 492967, 2010. 140,000 compounds, 0.23% hits. CapD gamma-glutamyltranspeptidase (Bacillus anthracis Ames Ancestor); in the data active = z-score mostly below about -2.9, no sharp cut-off; inactive = mostly above about -1.9
# Numbers without * were called inactive. Only a selection was taken, and hits are over-represented in it overall.
SMILES,Ba CapD inh
O=C(NC1CCCCC1)c1cc(-c2ccco2)on1,-4*
CCOC(=O)c1ccc(N(C)C)cc1,-1
Cc1noc(/C=C/N(C)C)c1S(=O)(=O)N(C)c1ccc(C(C)C)cc1,-2.9
COc1ccc(/C=N/n2cnc3c([nH]c4ccc(F)cc43)c2=O)cc1,-0.78
COc1ccc(N(C(C)=O)S(=O)(=O)c2ccc(F)cc2)cc1,-7.3*
N#Cc1ccc(Oc2ccc(N3C(=O)CCC3=O)cc2)cc1,-0.055
CCCN1CCC(NC(C)CCCC(C)(C)O)CC1 (centres undefined),-0.4
N#Cc1cn(Cc2ccccc2)c2ccccc12,-0.23
O=C(O)c1ccc(C(=O)O)c2c(-c3ccc4c(=O)n5c6ccccc6nc5c5ccc(C(=O)O)c3c45)ccc(C(=O)O)c12,-8.4*
Cc1cc2ncc(C(=O)/C=C/N(C)C)c(C)n2n1,-5.1*
Oc1c(C(c2ccccc2)N2CCOCC2)ccc2cccnc12 (centres undefined),-0.8
CC(=O)OCC(=O)C1CCC2C3CC=C4CC(O)CCC4(C)C3CCC12C (centres undefined),0.27
CCOC(=O)Oc1c(Cl)cc2oc(=O)sc2c1Br,-5.3*
O=C(Cn1c(=S)[nH]c2ccccc21)c1ccc(-c2ccccc2)cc1,0.53
CCC1CCCCN1C(=O)CSc1nnc(-c2ccc(Cl)cc2)o1 (centres undefined),-4.8*
Cc1cc(=O)oc(C)c1C(=O)NCc1ccccc1,-3.7*
O=C(O)c1ccc(-n2c(-c3ccccc3)cc3c2CCCC3)cc1,-0.13
CC(C)C(=O)N(c1ccc2oc(=O)sc2c1)S(=O)(=O)c1cccs1,-3
CS(=O)(=O)c1cc2cc(Cl)ccc2oc1=O,12
COc1ccc(OC)c(NC(=O)CSc2n[nH]c(N)n2)c1,-0.63
O=C1NC(=S)NC(=O)C1=C/C=C/c1ccco1,-11*
Oc1ccc(-c2nc3ccccc3[nH]2)cc1,15
CCOc1ccc(NC2SC(=O)NC2=O)cc1 (centres undefined),-0.43
CCN1C(=O)/C(=C\c2ccco2)C(C(=O)OC)=C1C,-0.87
Cc1oc2c(c1C(=O)NCc1ccccc1)C(=O)c1ccccc1C2=O,-0.05
SMILES,Ba CapD inh
C/C(=C\C(=O)c1ccc(C)o1)Nc1ccc(Nc2ccccc2)cc1,-2
Cn1c(=O)n(C)c2cc(C(O)COc3ccc(CNC(C)(C)C)cc3)ccc21 (centres undefined),0.67
Cc1ccc(/C=C2/SC(=O)N(CCC(=O)N3CCN(C)CC3)C2=O)cc1,-0.82
CNC(=O)c1cn(-c2ccccc2)c(=O)c2ccccc12,4.8
COc1ccc(/C=C2/SC(=S)N(CCC(=O)N3CCN(C4=NC(=O)/C(=C\c5ccc(C)cc5)S4)CC3)C2=O)cc1,-0.38
CCOC(=O)CSc1nc2cc(C(=O)N3CCC4(CC3)OCCO4)ccc2c(=O)n1Cc1ccccc1OC,-0.49
CCCN(CCC)C(=O)Cn1c(=O)n(CCC(=O)NCCc2ccccc2)c(=O)c2ccccc21,0.53
Nc1nnc(N2CCCCC2)s1,-0.38
COc1ccc(NC(=O)c2sc(=S)n3c2[nH]c(=O)c2ccccc23)cc1,-2.3
CC(C)COC(=O)c1cn(C2CCCCC2)c2ccccc2c1=O,-0.68
O=C(C1CCC(=O)N1C1CCCC1)N1CCC2(CC1)OCCO2 (centres undefined),-0.81
CCC(=S)/C=C1\Sc2ccc(OC)cc2N1CC,16
COc1ccc(N(C(=O)c2ccccc2)C2=CC3CCC(C2)N3C)cc1 (centres undefined),-0.12
CCCCN(C)C(=O)c1ccc(CS(=O)(=O)c2ccccc2C)o1,-0.29
CNC(=O)c1ccccc1-c1nc(-c2ccccc2OC)no1,0.07
O=C(NC1CCCC1)c1cc(-c2ccc(O)cc2)on1,-1.1
O/N=C1/CCCc2occc21,-0.35
OC(COc1ccc(Cl)cc1)CN1CCC(Cc2ccccc2)CC1 (centres undefined),-0.41
N#Cc1ccc(Oc2ccccc2)cc1C#N,-0.08
CC(CCCC(C)(C)O)CC1OCC(C)O1 (centres undefined),-0.07
Cc1cc(C(=O)N/N=C/c2[nH]ncc2Cl)no1,1.3
CSC(=CC(=O)c1ccc(F)cc1)SC,-2.9
O=C(c1cc(-c2ccco2)on1)N(C1CCCCC1)C1CCCCC1,9.6
CC1(C)CC(=O)C2=C(C1)OC1=C(C(=O)CC(C)(C)C1)C2c1ccc(-c2ccccc2[N+](=O)[O-])o1,-0.27
CC(C)c1ccc(NC(=O)c2ccc(-c3csnn3)cc2)cc1,0.22
SMILES,Ba CapD inh
c1ccc(Nc2nc(CN3CCCCC3)cs2)cc1,-0.16
CCCn1c(Nc2nc3ccccc3n2C)nc2ccccc21,30
CCC(=O)N1CCc2cc(S(=O)(=O)Nc3ccccc3OC)ccc21,0.41
CCCCn1c(/N=C/c2nc3ccccc3n2C)nc2ccccc21,0.11
CCOC(=O)c1c[nH]c(=S)[nH]c1=O,-7*
O=C(O)c1nonc1NCn1nnc2ccccc21,0.39
Cc1[nH]n(C)c(=O)c1N=Nc1ccccc1OC(F)(F)F,0.21
O=C(O)COc1ccc(/C=N/NC(=O)c2ccc(OC(F)(F)F)cc2)cc1,0.18
CC(Oc1cccc(Cl)c1)C(=O)O/N=C(\N)c1cccnc1 (centres undefined),-6*
O=C1S/C(=C\c2ccc(F)cc2)C(=O)N1c1ccccc1,0.3
Cc1ccccc1Sc1ccccc1C(=O)O,-0.34
Cc1ccc(Sc2ccc(NC(=O)c3ccc(Cl)cc3)cc2)cc1,0.8
COc1ccc(S(=O)(=O)N(C)c2ccc(C(N)=O)cc2)cc1OC,0.18
CC1(C)CC(=O)C2=C(C1)Nc1[nH]n(-c3ccccc3)c(=O)c1C2c1ccco1 (centres undefined),-4.6*
CCC(=S)/C=C1/Sc2ccc(Cl)cc2N1CC,18
CC1(C)Cc2ccccc2-c2nc(-c3ccccc3)n(CCO)c(=O)c21,7.3
O=C(c1ccc(NS(=O)(=O)c2ccccc2)cc1)N1CCCC1,-0.1
COCC(=O)Nc1ccc(-c2cn3cccnc3n2)cc1,-0.005
COC(=O)c1ccccc1NC(=O)c1cc(-c2ccc(C)s2)nc2ccccc12,6.2
O=C(O)C1SCCN1C(=O)c1ccc(Cl)cc1 (centres undefined),0.075
CSc1nc2nc(N)nc(N)c2s1,-0.64
O=C(CSc1ccc(Cl)cc1)NCc1cccs1,-0.055
O=C(Nc1sc2c(c1C(=O)NCc1cccnc1)CCCCC2)c1cccnc1,-0.15
C=C1C(C(=O)NCc2ccco2)C1C(=O)NCc1ccco1 (centres undefined),-10*
CCc1ccc(NC(=O)c2ccccc2)cc1,0.39
SMILES,Ba CapD inh
CCCNC(=O)c1cc(-c2ccco2)on1,-4.7*
O=C(CCC1CCCCC1)Nc1ccc(-c2cn3cccnc3n2)cc1,-4.5*
CN(C)C(=O)c1cn(-c2ccccc2)c(=O)c2ccccc12,4.7
O=C1CSC(=S)N1/N=C/c1cc(Br)cc(Br)c1O,12
C=CCSc1ncc2c(=S)[nH]c(=S)[nH]c2n1,-4.6*
CCOC(=O)c1cnc2ccc(Cl)cc2c1Nc1ccc(S(=O)(=O)Nc2ncccn2)cc1,2.2
CCOC(=O)C1C(=O)NC(SCC(=O)Nc2cc(OC)c(Cl)cc2OC)=C(C#N)C1c1ccccc1OC (centres undefined),-0.58
C=C1N(Cc2ccccc2)C(=O)OC1(C)C,0.29
c1ccc(-c2nnsc2-c2nc3ccccc3[nH]2)cc1,1.6
COC(CN(C)C(=O)c1ccc2c(c1)NC(=O)c1ccccc1S2)OC,-6*

# High-throughput results (PubChem)
